# VP16 counter: inhibits Gal4-VP16 luciferase reporter, ROR gamma counter-screen; Drosophila S2 Gal4-VP16 UAS-luciferase, luminescence, 20 h; Potency, µM (series often up to 53.6 µM), for inactives: at the top dose activity, negative = inhibition, most hits filed as inhibitors; actives 3.5% (n = 310,000); AID 2546;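 also: Gal4-VP16 expression switched on by copper sulfate through the metallothionein promoter; potency is read from the fitted curve at half-maximal effect; % is scaled to controls: 0 for no effect and ±100 for the full control effect; nearly all actives have a fitted effect of over 50% in size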
# Giardia kill: Giardia lamblia killing | Giardia lamblia trophozoite viability | activity change, % at 7.66 µM, hits read low | actives 0.15% (n = 340,000) | AID 540267; in the data active = activity change below about -80%; inconclusive = between about -30% and that limit;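 also: parasites exposed to compound for two days anaerobically before the ATP read; % is scaled to controls: 0 for no effect and ±100 for the full control effect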
#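 Each well holds 100 Giardia trophozoites and compound. After two days (48 hrs) at 37 deg C in anaerobic conditions, ATP is quantified by luminescence.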
# p53 reactivator: re-activators of mutant p53 | H1299 p53-A138V BP100-luciferase reporter, luminescence, 24 h | Potency, µM (doses to about 92.2 µM), for the others: at the top dose activity change, positive = activation, most hits filed as activators | actives 0.063% (n = 320,000); also: potency is read from the fitted curve at half-maximal effect; % of control where 0% means no effect; nearly all actives have a fitted effect of over 45% in size
#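 p53-null H1299 cells stably carrying temperature-sensitive p53-A138V and a BP100-luciferase reporter were pinned with compounds (4-point, 1:5 series) and held 24 hrs at 37 deg C. Luminescence was read 10 min after detection reagent.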
# RORg inh: ROR gamma (mouse) transcription inhibition. P51450. Drosophila S2 Gal4-RORgamma UAS-luciferase reporter, 20 h. Potency, µM (highest dose often 53.6 µM), for inactives: top-dose activity change, negative = inhibition, usual class: inhibitors. actives 5.4% (n = 310,000). AID 2551; also: potency is read from the fitted curve at half-maximal effect; % is scaled to controls: 0 for no effect and ±100 for the full control effect; nearly all actives have a fitted effect of over 60% in size
# Target sequence (P51450 whole entry, looked up, the tested form may be a part): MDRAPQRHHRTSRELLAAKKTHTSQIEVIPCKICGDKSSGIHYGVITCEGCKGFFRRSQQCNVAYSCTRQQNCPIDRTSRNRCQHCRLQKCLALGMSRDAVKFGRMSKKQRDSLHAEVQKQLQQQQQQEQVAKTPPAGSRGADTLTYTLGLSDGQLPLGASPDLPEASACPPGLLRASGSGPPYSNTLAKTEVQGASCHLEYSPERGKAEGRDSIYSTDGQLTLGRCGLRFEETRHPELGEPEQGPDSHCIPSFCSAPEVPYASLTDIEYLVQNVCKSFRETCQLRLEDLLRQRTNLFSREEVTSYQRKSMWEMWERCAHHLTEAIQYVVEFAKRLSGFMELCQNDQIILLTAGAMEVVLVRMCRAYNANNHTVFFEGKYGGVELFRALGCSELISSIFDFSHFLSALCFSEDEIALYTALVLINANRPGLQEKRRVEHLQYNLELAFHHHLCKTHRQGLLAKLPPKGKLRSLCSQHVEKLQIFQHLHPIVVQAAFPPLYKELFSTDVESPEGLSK
#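 ROR gamma transcriptional activity was tracked as Gal4-UAS luciferase output in stably transfected Drosophila Schneider cells, with compound added 1 hr before 700 uM copper sulfate induction and a 20 hr ambient-temperature incubation.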
# BRCA1 expr act: activators of BRCA1 expression | MCF7-BRCA1-FFLuc reporter, luminescence, 48 h; response scale: scaled: vehicle 0%, 10 µM genistein 100% | Potency, µM (doses to about 46.1 µM), for the others: at the highest dose activation, usual class: activators | AID 624202 | actives 1.1% (n = 380,000); also: potency is read from the fitted curve at half-maximal effect; nearly all actives have a fitted effect of over 80% in size
#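 Compounds are tested at multiple concentrations on MCF7 BRCA1-luciferase reporter cells seeded at 2000 per well; after 48 h, a single luminescence end-point is taken and curves fitted to the normalized data.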
# ELG1 repair inh: blocks ELG1-dependent DNA repair in HEK293T cells | HEK293T ELG1-luciferase reporter, luminescence, 16 h; DNA damage induced by 5-fluorouridine | Potency, µM (highest dose often 46.1 µM), without a hit: at the top dose activity change, negative = inhibition, hits mostly inhibitors | actives 2.3% (n = 330,000); also: potency is read from the fitted curve at half-maximal effect; % is scaled to controls: 0 for no effect and ±100 for the full control effect; nearly all actives have a fitted effect of over 55% in size
#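 Overnight (16 hr) co-exposure of 2,000 cells/well to 5-fluorouridine and compound at 37 °C preceded detection. Luciferase was quantified via ONE-Glo luminescence; loss of signal denotes inhibition.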
# The depositor's hits bear a star; ? = inconclusive; nt = not tested or not shown; [ ] = another dose, or the depositor's remark. This is a sample that favours compounds with a hit; in the whole collection about 7.6% have one here. Unless noted, calls follow the shape of the dose curve; as a rule, active = well fitted curve in the direction sought with a large enough effect; inconclusive = small, poorly fitted or top-dose-only effect, or another doubt; inactive = no such curve, though single readings can be large; an effect the other way counts as inactive or inconclusive.
SMILES,VP16 counter,Giardia kill,p53 reactivator,RORg inh,BRCA1 expr act,ELG1 repair inh
COc1cc2nccc(Oc3ccc(NC(=O)Nc4ccc(F)cc4F)c(F)c3)c2cc1OC,?,nt,nt,-41%,nt,nt
O=C(NC(=S)Nc1nc(-c2ccc(Br)cc2)cs1)c1ccco1,8%,-8,3%,2.8µM*,-5%,-5%
Cn1cc(CN2CCCC(C(=O)c3ccc(-c4ccccc4)c(F)c3)C2)cn1 (configuration not stated),2%,-9,2%,-17%,-24%,0%
COc1ccc(-c2cc3nc(C)cc(N)n3n2)cc1,10µM*,?,3%,11µM*,-66%,?
COc1cc(/C=N/N2CCOCC2)ccc1OCc1ccccc1,2%,-24,16%,8%,7.9µM*,7%
CC(C)Cn1c(N)c(C(=O)COC(=O)c2cc(-c3ccccc3)nc3ccccc23)c(=O)n(C)c1=O,-8%,?,1%,-5%,-15%,7.3µM*
Cc1ccc(NC(=O)c2cc(C)nc3ccccc23)c(Br)c1,-10%,11,-2%,0%,-37%,-28%
O=C(O)c1ccc2cccnc2n1,3%,14,-1%,-1%,15%,-9%
C/C=C(\CS(=O)(=O)c1ccccc1)S(=O)(=O)c1ccccc1,6.3µM*,10,?,3.5µM*,3%,-26%
CCOc1ccc(C2Sc3ccccc3NC3=C2C(=O)OC3)cc1 (configuration not stated),0%,-1,7%,21%,-1%,?
CCN(CC)CCSc1nc(O)c(-c2ccccc2)c(=O)[nH]1,-6%,-8,?,-17%,5%,2%
COc1ccc([C@H]2/C=C\CN(S(=O)(=O)c3ccc4ccccc4c3)[C@@H](C)C(=O)N2Cc2ccc(F)cc2)cc1,nt,6,nt,nt,-33%,nt
CC1=NN(C(=O)c2csc(C)c2)C(O)(C(F)(F)F)C1 (configuration not stated),5.6µM*,-7,0%,3.5µM*,-2%,-2%
COc1ccc(N2CCN(Cc3nc4c(c(=O)n(C)c(=O)n4C)n3Cc3ccccc3C)CC2)cc1,nt,-7,nt,nt,17%,nt
O=[N+]([O-])c1ccc(O)c(Nc2ncnc3ccccc23)c1,?,12,-2%,?,-15%,9%
Cc1cc(NCc2ccccn2)n2ncc(-c3ccc(Cl)cc3)c2n1,0.63µM*,-4,?,0.045µM*,18%,?
COc1ccc(-c2[nH]ncc2CN2CCN(Cc3cccs3)CC2)cc1F,3%,10,-2%,21%,-25%,21µM*
Cn1c(OCc2cccnc2)nc2c1c(=O)n(Cc1ccc(Cl)cc1)c(=O)n2C,nt,23,nt,nt,5%[1.84 µM],nt
Cn1c(=O)c2c(nc(NCc3ccccc3)n2Cc2ccc(F)cc2)n(C)c1=O,14µM*,nt,-2%,?,nt,?
O=C(ONC1=NCCCCC1)c1ccc([N+](=O)[O-])cc1,-13%,-26,-2%,10µM*,-8%,15%
Cc1cc(F)ccc1NC(=O)c1ccc(NS(=O)(=O)c2cc(C(C)(C)C)ccc2C)cc1,4%,13,1%,19%,-49%,10%
O=c1[nH]c(CN2CCN(S(=O)(=O)c3ccc(Cl)cc3)CC2)nc2cc(Cl)ccc12,-6%,-7,-4%,-9%,-26%,?
COc1ccccc1N1CCN(C(=O)c2sc3nc4n(c(=O)c3c2C)CCC4)CC1,-1%,10,2%,3%,-8%,?
CC(C)(C)c1ccc(C2=CSC3=NCCN23)cc1,-17%,-4,-3%,10µM*,-20%,-1%
CNc1ccc(C(=O)Oc2cc(O/N=[N+](\[O-])N(C)C)c([N+](=O)[O-])cc2[N+](=O)[O-])cc1,-5%,-10,nt,13%,nt,nt
SMILES,VP16 counter,Giardia kill,p53 reactivator,RORg inh,BRCA1 expr act,ELG1 repair inh
Cc1nn(C)cc1CN(C)C(=O)c1nn2c(c1Cl)NC(c1cccs1)CC2C(F)(F)F (configuration not stated),-5%,4,-3%,20%,-43%,-28%
Cc1ccc(NC(=O)COc2ccccc2[N+](=O)[O-])nc1,?,-28,16%,6.3µM*,?,?
O=C(O)/C=C/c1cn(-c2ccccc2)nc1-c1ccc2c(c1)OCCO2,-2%,7,-2%,?,-11%,?
Cc1ccc(C(=O)N/N=C/C2=Cc3ccccc3OC2C)cc1 (configuration not stated),?,4,?,3.2µM*,44%,0%
CCC(=O)Nc1ccc(C2C(=O)c3ccccc3C2=O)cc1,?,-82*,?,?,67%,?
Fc1ccc(-c2nnc(-c3ccc(F)cc3)o2)cc1,?,5,nt,1%,2.5µM*,?
CCN(CC)c1ccc(NC(=O)c2ccccc2F)cc1,-30%,-3,40µM*,-12%,-14%,?
Cc1c(NC(=O)/C(=C/c2cccs2)c2cccs2)c(=O)n(-c2ccccc2)n1C,-2%,-9,-3%,2%,-5%,-2%
COc1ccc(C(=O)N/N=C/c2ccccc2OC(=O)c2ccccc2)cc1,5µM*,-13,?,3.5µM*,-36%,?
O=[N+]([O-])c1ccc(COc2cccc3cccnc23)cc1,-14%,-1,16%,21%,11µM*,?
O=C(CN1CCN(c2ccccc2F)CC1)NC(=O)NC1CCCCC1,nt,-3,-5%,nt,-5%,-1%
Clc1ccccc1Cc1cn2cc(-c3ccccc3)nc2s1,nt,nt,nt,nt,114%,nt
COC(=O)/C=C/COc1ccccc1[N+](=O)[O-],0%,-7,?,-28%,?,?
CN1CCN(c2ncncc2-c2ccccc2Cl)CC1,12%,nt,nt,-2%,nt,nt
O=C(Nc1ccc2c(c1)CCC2)c1ccccc1Br,-1%,-3,?,-35%,?,?
Cc1ccc(CC(=O)Nc2nccs2)cc1C,2.5µM*,-1,-2%,?,53%,?
CCOC(=O)C1(CCOc2ccccc2)CCN(Cc2ccncc2)CC1,2%,-8,-1%,19%,-7%,-5%
Cc1cc(=O)[nH]c(-c2ccccc2)n1,0%,5,-7%,6%,9%,5%
Cn1ccnc1C1CCCCN1Cc1nc(Cc2cccc(C(F)(F)F)c2)no1 (configuration not stated),?,10,-4%,7.1µM*,-23%,-17%
CCSc1nnc(NC(=O)[C@@H](NC(=O)c2cccc(C)c2)C(C)C)s1,-1%,3,2%,32%,23%,11%

# High-throughput results as filed in PubChem BioAssay.
